According to PubChem BioAssay (EPA / NIEHS):
The source made the active and inactive calls. The calls were made as follows: active = hit-call score of the fitted dose curve at least 0.9, where 1 is the maximum; inactive = score below 0.9.

Legend:
Settings in all cases: mRNA level, 48 h; actives raise or lower the signal
[1] = read-out: ABC Transporter (ABCB11), ABCB11 (gene 8647); assay: LTEA_HepaRG_ABCB11: Life Technologies and Expression Analysis (LTEA) Assay for ABC Transporter (ABCB11) using HepaRG (AID 2283463)
In short: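 ABCB11 transcript levels quantified by TaqMan qRT-PCR against three housekeeping genes after 48 h chemical exposure of HepaRG cultures. Concentrations up to 100 uM in half-log steps, 0.5% DMSO vehicle; both induction and suppression scored.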

[2] = read-out: ABC Transporter (ABCC2), ABCC2 (gene 1244); assay: LTEA_HepaRG_ABCC2: Life Technologies and Expression Analysis (LTEA) Assay for ABC Transporter (ABCC2) using HepaRG (AID 2283464)
In short: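 Endpoint is ABCC2 transcript level from qRT-PCR, normalized to three housekeeping genes and fitted bidirectionally relative to DMSO. Human HepaRG cells received test chemical for 48 h at up to 100 uM (8 points, half-log steps, 0.5% DMSO), duplicate wells.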

[3] = read-out: ATP-citrate lyase (ACLY), ACLY (gene 47); assay: LTEA_HepaRG_ACLY: Life Technologies and Expression Analysis (LTEA) Assay for ATP-citrate lyase (ACLY) using HepaRG (AID 2283466)
In short: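 ACLY mRNA quantified by qRT-PCR on Fluidigm arrays against three housekeeping genes, after 48 h chemical treatment of HepaRG cells (top concentration 100 uM, half-log steps, 0.5% DMSO vehicle). Up- or down-regulation fitted relative to DMSO.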

[4] = read-out: Peroxisomal acyl-coenzyme A oxidase 1 (ACOX1) gene, ACOX1 (gene 51); assay: LTEA_HepaRG_ACOX1: Life Technologies and Expression Analysis (LTEA) Assay for Peroxisomal acyl-coenzyme A oxidase 1 (ACOX1) gene using HepaRG (AID 2283467)
In short: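 ACOX1 transcript levels were quantified by TaqMan qRT-PCR against three housekeeping genes after 48 h chemical exposure of differentiated human HepaRG cells. Exposure used eight half-log steps topping at 100 uM, 0.5% DMSO vehicle, in duplicate. Bidirectional curve fits were made relative to DMSO.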

[5] = read-out: Alkaline Phosphatase, Placental (ALPP) gene, ALPP (gene 250); assay: LTEA_HepaRG_ALPP: Life Technologies and Expression Analysis (LTEA) Assay for Alkaline Phosphatase, Placental (ALPP) gene using HepaRG (AID 2283468)
In short: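 ALPP transcript level, measured by qRT-PCR and normalized to three housekeeping genes (ACTB, GAPDH, POLR2A), after 48 h dosing of differentiated HepaRG in serum-free induction medium. Top concentration 100 uM with half-log dilutions (8 points, 0.5% DMSO, duplicates); bidirectional fitting relative to DMSO.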

[6] = read-out: Bcl-2 (BAD) gene, BAD (gene 572); assay: LTEA_HepaRG_BAD: Life Technologies and Expression Analysis (LTEA) Assay for Bcl-2 (BAD) gene using HepaRG (AID 2283469)
In short: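 Read-out: qRT-PCR of BAD mRNA, normalized to three housekeeping genes. Human HepaRG cultures got 48 h chemical exposure in 0.5% DMSO, duplicate eight-point half-log series topping at 100 uM. Gain or loss of signal fitted versus DMSO vehicle.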

[7] = read-out: adenosine kinase (ADK) gene, ADK (gene 132); assay: LTEA_HepaRG_ADK: Life Technologies and Expression Analysis (LTEA) Assay for adenosine kinase (ADK) gene using HepaRG (AID 2283471)
In short: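 HepaRG (human liver), 48 h chemical exposure, 8-pt half-log series, top 100 uM, 0.5% DMSO vehicle. Readout: ADK mRNA by qRT-PCR vs housekeeping genes; bidirectional curve fit relative to DMSO baseline.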

[8] = read-out: Alpha-fetoprotein (AFP) gene, AFP (gene 174); assay: LTEA_HepaRG_AFP: Life Technologies and Expression Analysis (LTEA) Assay for Alpha-fetoprotein (AFP) gene using HepaRG (AID 2283472)
In short: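 Measures AFP mRNA change in HepaRG after 48 h chemical exposure (8 half-log concentrations, highest 100 uM, 0.5% DMSO). Fold change relative to DMSO, fitted in both directions.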

[9] = read-out: BCL2L11 (gene 10018); assay: LTEA_HepaRG_BCL2L11: Life Technologies and Expression Analysis (LTEA) Assay for Bcl-2 (BCL2L11) gene using HepaRG (AID 2283473)
In short: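 BCL2L11 transcript levels are measured by Fluidigm qRT-PCR, normalized to three housekeeping genes. HepaRG cultures were plated 48 h, then treated 48 h with test chemical (top 100 uM, half-log, 0.5% DMSO vehicle); curves were fitted bidirectionally against DMSO.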

[10] = read-out: Apolipoprotein A-V (APOA5) gene, APOA5 (gene 116519); assay: LTEA_HepaRG_APOA5: Life Technologies and Expression Analysis (LTEA) Assay for Apolipoprotein A-V (APOA5) gene using HepaRG (AID 2283474)
In short: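 APOA5 transcript levels were quantified by qRT-PCR, normalized to three housekeeping genes, after 48 h chemical treatment of HepaRG cells (8 points, 100 uM maximum, half-log steps, 0.5% DMSO). Curves fitted in both directions against vehicle.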

[11] = read-out: Apoptosis regulator Bcl-2 (Homo sapiens) (UniProt P10415); assay: LTEA_HepaRG_BCL2: Life Technologies and Expression Analysis (LTEA) Assay for Bcl-2 gene using HepaRG (AID 2283475)
In short: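 Each chemical was tested in duplicate on HepaRG cultures held in serum-free induction medium for 48 h, highest concentration 100 uM with half-log dilutions. Transcript levels came from multiplexed qRT-PCR, normalised to housekeeping genes; activity was scored in either direction relative to DMSO.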

[12] = read-out: Caspase-3 (Homo sapiens) (UniProt P42574); assay: LTEA_HepaRG_CASP3: Life Technologies and Expression Analysis (LTEA) Assay for cysteine-aspartic acid protease (CASP3) using HepaRG (AID 2283477)
In short: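 Expression of CASP3 was quantified by TaqMan qRT-PCR against three housekeeping genes (ACTB, GAPDH, POLR2A), bidirectionally versus 0.5% DMSO. HepaRG cultures received compounds in duplicate, top 100 uM with half-log steps, for 48 h in serum-free induction medium.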

[13] = read-out: Cytochrome P450 (CYP24A1), CYP24A1 (gene 1591); assay: LTEA_HepaRG_CYP24A1: Life Technologies and Expression Analysis (LTEA) Assay for Cytochrome P450 (CYP24A1) using HepaRG (AID 2283478)
In short: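 mRNA of CYP24A1 quantified by TaqMan qRT-PCR (ACTB/GAPDH/POLR2A normalization) after 48 h chemical exposure of HepaRG cells, top concentration 100 uM, half-log steps, 0.5% DMSO vehicle, duplicates. Curves fitted bidirectionally against DMSO baseline.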

[14] = read-out: Cytochrome P450 (CYP1A2), CYP1A2 (gene 1544); assay: LTEA_HepaRG_CYP1A2: Life Technologies and Expression Analysis (LTEA) Assay for Cytochrome P450 (CYP1A2) using HepaRG (AID 2283479)
In short: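 CYP1A2 transcript measured by TaqMan qRT-PCR against three housekeeping genes after 48-hour chemical exposure of HepaRG cells. Eight-point half-log series topping at 100 uM in 0.5% DMSO, duplicates; gain or loss fitted relative to vehicle.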

[15] = read-out: cysteine-aspartic acid protease (CASP8), CASP8 (gene 841); assay: LTEA_HepaRG_CASP8: Life Technologies and Expression Analysis (LTEA) Assay for cysteine-aspartic acid protease (CASP8) using HepaRG (AID 2283480)
In short: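 CASP8 transcript measured by TaqMan qRT-PCR with ACTB/GAPDH/POLR2A normalization, after 48 h chemical exposure of HepaRG cells in serum-free induction medium. Eight concentrations, top 100 uM, half-log steps, 0.5% DMSO vehicle; fits in both directions versus DMSO.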

[16] = read-out: Cytochrome P450 (CYP2B6), CYP2B6 (gene 1555); assay: LTEA_HepaRG_CYP2B6: Life Technologies and Expression Analysis (LTEA) Assay for Cytochrome P450 (CYP2B6) using HepaRG (AID 2283481)
In short: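 CYP2B6 transcript level quantified by qRT-PCR against three housekeeping genes, fitted bidirectionally relative to DMSO. HepaRG cultures received chemicals for 48 h, 8-point half-log series from 100 uM in 0.5% DMSO, duplicate wells, serum-free induction medium.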

[17] = read-out: Cytochrome P450 2C19 (Homo sapiens) (UniProt P33261); assay: LTEA_HepaRG_CYP2C19: Life Technologies and Expression Analysis (LTEA) Assay for CYP2C19 using HepaRG (AID 2283482)
In short: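 CYP2C19 transcript levels by qRT-PCR, normalized to three housekeeping genes, in HepaRG cells after 48 h chemical exposure. Eight-point half-log series topping at 100 uM, 0.5% DMSO vehicle. Increases and decreases both fitted against DMSO.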

[18] = read-out: CYP2C8 (gene 1558); assay: LTEA_HepaRG_CYP2C8: Life Technologies and Expression Analysis (LTEA) Assay for CYP2C8 using HepaRG (AID 2283483)
In short: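 CYP2C8 expression measured by TaqMan qRT-PCR and normalized to three housekeeping genes. HepaRG cultures were treated for 48 h with an eight-point half-log series topping at 100 uM, vehicle 0.5% DMSO, duplicates; fitted both directions against DMSO.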

[19] = read-out: CYP2E1 (gene 1571); assay: LTEA_HepaRG_CYP2E1: Life Technologies and Expression Analysis (LTEA) Assay for CYP2E1 using HepaRG (AID 2283485)
In short: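 Assay uses 48 h exposure of HepaRG hepatic cells, eight concentrations to 100 uM. Expression of CYP2E1 is quantified by TaqMan qRT-PCR with ACTB, GAPDH and POLR2A normalization; curves fitted in both directions relative to vehicle.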

[20] = read-out: CYP4A11 (gene 1579); assay: LTEA_HepaRG_CYP4A11: Life Technologies and Expression Analysis (LTEA) Assay for CYP4A11 using HepaRG (AID 2283486)
In short: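 Readout is CYP4A11 transcript level by qRT-PCR, normalized to three housekeeping genes and fitted bidirectionally against 0.5% DMSO. Human HepaRG cells were treated 48 h, in duplicate, with an 8-point half-log series topping at 100 uM.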

Measured: AC50

Sequence of Caspase-3 (Homo sapiens) (P42574 whole entry, looked up): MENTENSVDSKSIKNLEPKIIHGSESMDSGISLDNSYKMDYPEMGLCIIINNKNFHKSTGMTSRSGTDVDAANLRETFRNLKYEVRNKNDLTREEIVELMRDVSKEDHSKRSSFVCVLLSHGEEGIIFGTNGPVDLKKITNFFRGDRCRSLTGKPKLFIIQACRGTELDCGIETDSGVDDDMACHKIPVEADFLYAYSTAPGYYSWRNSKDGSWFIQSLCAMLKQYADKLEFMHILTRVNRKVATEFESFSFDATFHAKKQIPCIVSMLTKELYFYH
Sequence of Cytochrome P450 2C19 (Homo sapiens) (P33261 whole entry, looked up): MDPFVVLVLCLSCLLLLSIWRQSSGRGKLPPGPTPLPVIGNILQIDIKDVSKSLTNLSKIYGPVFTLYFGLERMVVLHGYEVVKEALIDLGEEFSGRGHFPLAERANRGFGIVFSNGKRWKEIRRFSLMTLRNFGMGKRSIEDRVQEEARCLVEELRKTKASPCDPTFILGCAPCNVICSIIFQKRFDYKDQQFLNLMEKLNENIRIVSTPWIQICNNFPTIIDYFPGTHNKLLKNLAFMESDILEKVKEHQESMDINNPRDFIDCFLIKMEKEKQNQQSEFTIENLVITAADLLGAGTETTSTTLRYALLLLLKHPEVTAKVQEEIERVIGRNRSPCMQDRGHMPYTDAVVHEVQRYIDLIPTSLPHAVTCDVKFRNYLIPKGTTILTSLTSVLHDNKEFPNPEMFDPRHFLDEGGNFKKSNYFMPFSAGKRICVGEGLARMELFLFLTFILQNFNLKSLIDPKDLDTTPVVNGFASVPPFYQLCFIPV
Sequence of Apoptosis regulator Bcl-2 (Homo sapiens) (P10415 whole entry, looked up): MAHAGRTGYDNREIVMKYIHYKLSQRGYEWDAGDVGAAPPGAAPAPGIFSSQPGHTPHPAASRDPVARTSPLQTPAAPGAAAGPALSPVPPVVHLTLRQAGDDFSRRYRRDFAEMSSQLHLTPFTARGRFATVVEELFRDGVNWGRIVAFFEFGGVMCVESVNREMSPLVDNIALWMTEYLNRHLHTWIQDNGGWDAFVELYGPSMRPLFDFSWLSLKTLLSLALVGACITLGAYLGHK

CC(C)(C)c1ccccc1O
active: [16] 1.63 µM | [17] 1.47 µM | [18] 6.35 µM | [19] 15.1 µM
inactive: [1] | [2] | [3] | [4] | [5] | [6] | [7] | [8] | [9] | [10] | [11] | [12] | [13] | [14] | [15] | [20]

Cc1cc(C)cc(C)c1
inactive: [1] | [2] | [3] | [4] | [5] | [6] | [7] | [8] | [9] | [10] | [11] | [12] | [13] | [14] | [15] | [16] | [17] | [18] | [19] | [20]

CN(C)C(=S)S
inactive: [1] | [2] | [3] | [4] | [5] | [6] | [7] | [8] | [9] | [10] | [11] | [12] | [13] | [15] | [17] | [18] | [19] | [20]
active: [14] 72.3 µM | [16] 29.7 µM
